# Laboratory results: PubChem BioAssay (Tox21)
# Results filed as inconclusive are left out. Where a call stands in place of a potency, no number is given. Active and inactive are the calls of the source. Unless noted, the call rests on the fitted dose curve.
# Legend:
# [1] = Nuclear factor erythroid 2-related factor 2/antioxidant responsive element (Nrf2/ARE) small molecule agonists: luciferase reporter gene qHTS assay in human keratinocytes (AID 1919969); details: KeratinoSens HaCaT ARE-luciferase, luminescence, 24 h; series mostly up to 92.4 µM; further: nearly all actives have a fitted effect of over 35% in size; further: potency means the concentration at half of the fitted maximal effect
# [2] = molecular target: Gonadotropin-releasing hormone receptor (Homo sapiens) (UniProt P30968); experiment: Human gonadotropin-releasing hormone receptor (GnRHR) small molecule agonists, calcium flux assay in GnRHR-HEK293 cells (AID 1920063); details: calcium flux fluorescence, agonist mode; series mostly up to 57.6 µM; further: nearly all actives have a fitted effect of over 35% in size
# How it was run: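 Intracellular calcium rise is the read-out: engineered human GnRHR HEK293 cells, dye-loaded, are exposed to DMSO-dissolved compounds and fluorescence at Ex/Em 480/540 is tracked for 3 min.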
# [3] = molecular target: KiSS-1 receptor (Homo sapiens) (UniProt Q969F8); experiment: Human kisspeptin (KISS1R) small molecule agonists, calcium flux assay in KISS1R-HEK293 cells (AID 1920064; active means well fitted activation curve with a large enough effect in the repeat runs); details: KISS1R-HEK293, calcium flux fluorescence, agonist; series mostly up to 76.8 µM
# How it was run: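 Concentration-response testing used 15 concentrations in triplicate on human KISS1R-expressing HEK293 cells. Calcium-dependent fluorescence (Ex/Em 480/540) was followed kinetically for 3 min after compound transfer.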
# [4] = G protein-coupled receptor (GPCR) small molecule agonists, calcium flux assay: HEK293 wild type cell line counter screen (AID 1920065); details: HEK293 WT calcium flux, fluorescence, agonist mode; series mostly up to 57.6 µM
# How it was run: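 Fluorescence intensity signals activation. After overnight (18 h) culture and a 1 h calcium dye load at 37 C, compounds are added by pin tool and the plate read at 480/540 nm for 3 min in 1 s steps.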
# [5] = p53 small molecule agonists, cell-based qHTS assay with rat liver microsomes (AID 1963578); details: HCT-116 p53RE-bla, beta-lactamase ratio, 16 h; series mostly up to 66 µM
# How it was run: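 Each plate received p53RE-bla cells, then compound, then rat liver microsomes and NADPH (both 0.5 mg/mL final). Plates were held 16 h at 37 C, and beta-lactamase activity was detected with LiveBLAzer over 2 h.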
# [6] = p53 small molecule agonists, cell-based qHTS assay with human liver microsomes: qHTS cell viability counter screen (AID 1963579); details: p53RE-bla HCT-116 viability, ATP luminescence, 16 h, HLM; series mostly up to 66 µM; further: nearly all actives have a fitted effect of over 45% in size; further: potency means the concentration at half of the fitted maximal effect
# How it was run: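 Tox21 library compounds, delivered from DMSO stocks, were tested on p53RE-bla cells together with 0.5 mg/mL human liver microsomes and 0.5 mg/mL NADPH (final) over 16 h at 37 C; CellTiter-Glo luminescence served as the cytotoxicity measure.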
# [7] = p53 small molecule agonists, cell-based qHTS assay (AID 1963582; active means well fitted activation curve with a large enough effect in the signal ratio in the repeat runs, not every such curve was filed as active; the % refers to the signal ratio; further: potency means the concentration at half of the fitted maximal effect); details: HCT-116 p53RE-bla reporter, beta-lactamase FRET ratio, 16 h; series mostly up to 66 µM
# How it was run: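 After plating, p53RE-bla cells sat 5 h in the incubator; compounds or DMSO vehicle were pinned in; a 16 h incubation at 37 C followed; FRET substrate was added and, 2 h later at RT, fluorescence was measured.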
# [8] = molecular target: 5-hydroxytryptamine receptor 2A (Homo sapiens) (UniProt P28223); experiment: 5-hydroxytryptamine receptor 2A (HTR2A) small molecule antagonists, cell-based qHTS assay (AID 1963586); details: HTR2A-CHO cells, DOI-induced calcium flux, fluorescence; series mostly up to 61.5 µM; further: nearly all actives have a fitted effect of over 45% in size; further: potency means the concentration at half of the fitted maximal effect
# How it was run: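 CHO cells stably expressing human HTR2A were plated for 18 h at 37 C, then loaded with calcium dye for 1 h. Compounds were preincubated 5 min at room temperature before DOI (4 nM solution) was added. Kinetic fluorescence was read for 3 min.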
# [9] = molecular target: Muscarinic acetylcholine receptor M1 (Homo sapiens) (UniProt P11229); experiment: Cholinergic receptor muscarinic 1 (CHRM1) small molecule antagonists, cell-based qHTS assay (AID 1963588); details: CHRM1-CHO antagonist mode, calcium flux fluorescence; series mostly up to 61.5 µM; further: nearly all actives have a fitted effect of over 40% in size
# How it was run: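 Compounds were tested at 15 concentrations in three independent runs. Dye-loaded CHRM1-CHO cells were exposed 5 min at room temperature before stimulation by acetylcholine added at 50nM. Intracellular calcium was read kinetically on FDSS for 3 min.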
# [10] = molecular target: Muscarinic acetylcholine receptor M1 (Homo sapiens) (UniProt P11229); experiment: Cholinergic receptor muscarinic 1 (CHRM1) small molecule agonists, cell-based qHTS assay (AID 1963589); details: CHRM1-CHO cells, agonist mode, calcium flux fluorescence; series mostly up to 76.8 µM; further: nearly all actives have a fitted effect of over 35% in size
# How it was run: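 Fluorescent calcium dye reports M1 activation in stably transfected CHO cells. Compounds, 15 concentrations, added after 1 h dye loading at 37 C; kinetic reading at 1 sec intervals.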
# [11] = cAMP Responsive Elements (CRE) small molecule agonists, cell-based qHTS assay (AID 1963590); details: CRE-bla HEK293T, beta-lactamase FRET ratio, 3 h; series mostly up to 92.4 µM; further: potency means the concentration at half of the fitted maximal effect
# How it was run: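 Compound exposure lasted 3 h at 37 C/5% CO2 in CRE-bla HEK 293T cells grown in assay medium with 10% dialyzed FBS and 25 mM HEPES. Reporter signal came from LiveBLAzer B/G FRET substrate, 2 h, room temperature.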
# [12] = cAMP Responsive Elements (CRE) small molecule antagonists, cell-based qHTS assay (AID 1963591; active means well fitted inhibition curve with a large enough effect in the signal ratio in the repeat runs, not every such curve was filed as active; the % refers to the signal ratio); details: CRE-bla HEK293T, beta-lactamase FRET ratio; series mostly up to 92.4 µM
# How it was run: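 Stimulation used NKH477 at a final 0.25 uM for 3 h in compound-treated CRE-bla HEK293T cells, seeded 18 h beforehand. Reporter activity was measured with LiveBLAzer B/G FRET substrate after 2 h at room temperature.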
# [13] = p53 small molecule agonists, cell-based qHTS assay with human liver microsomes (AID 1963577); details: HCT-116 p53RE-bla with human liver microsomes, ratio, 16 h; series mostly up to 66 µM;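 further: p53 response element beta-lactamase reporter cells with liver microsomes plus NADPH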
# How it was run: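 Metabolically competent format: test substances, human liver microsomes and NADPH (both 0.5 mg/mL final) incubated with p53RE-bla cells 16 h at 37 C. Beta-lactamase reporter signal then quantified by fluorescence.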
# [14] = p53 small molecule agonists, cell-based qHTS assay: qHTS cell viability counter screen (AID 1963581); details: p53RE-bla HCT-116 viability, ATP luminescence, 16 h; series mostly up to 66 µM; further: nearly all actives have a fitted effect of over 45% in size; further: potency means the concentration at half of the fitted maximal effect
# How it was run: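 Luminescence from CellTiter-Glo, reflecting ATP content, serves as the cytotoxicity measure; it is taken after the 2 h reporter substrate step in HCT-116 p53RE-bla cells dosed for 16 h at 37 C.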
# [15] = molecular target: 5-hydroxytryptamine receptor 2A (Homo sapiens) (UniProt P28223); experiment: 5-hydroxytryptamine receptor 2A (HTR2A) small molecule agonists, cell-based qHTS assay (AID 1963587); details: HTR2A-CHO cells, calcium flux fluorescence, agonist mode; series mostly up to 76.8 µM; further: nearly all actives have a fitted effect of over 30% in size; further: potency means the concentration at half of the fitted maximal effect
# How it was run: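 Kinetic calcium-flux fluorescence (2 min, 1 sec intervals) after compound addition in agonist mode. HTR2A-CHO cells were cultured 18 h, then dye-loaded 1 h at 37 C.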
# [16] = molecular target: D(2) dopamine receptor (Homo sapiens) (UniProt P14416); experiment: Dopamine D2 receptor (DRD2) small molecule antagonists, cell-based qHTS assay (AID 1963595; active means well fitted inhibition curve with a large enough effect in the signal ratio in the repeat runs, with a control signal flat; the % refers to the signal ratio; further: potency means the concentration at half of the fitted maximal effect); details: HEK293-DRD2 cAMP HTRF antagonist mode; series mostly up to 92.4 µM
# How it was run: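 In this cell-based antagonist screen, compounds act for 10 min at room temperature before a 30 min challenge with 12 nM quinpirole and 200 nM NKH477. cAMP is quantified by HTRF competition in DRD2-HEK293 cells containing 0.1 mM Ro20-1724.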
# [17] = p53 small molecule agonists, cell-based qHTS assay with rat liver microsomes: qHTS cell viability counter screen (AID 1963580); details: p53RE-bla HCT-116 + rat microsomes, ATP viability, 16 h; series mostly up to 66 µM; further: nearly all actives have a fitted effect of over 45% in size
# How it was run: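 Cytotoxicity counter screen: intracellular ATP read by CellTiter-Glo luminescence in the p53 reporter wells. HCT-116 p53RE-bla cells were treated for 16 h at 37 C alongside rat liver microsomes and NADPH, each 0.5 mg/mL final.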
# [18] = molecular target: Beta-2 adrenergic receptor (Homo sapiens) (UniProt P07550); experiment: Adrenergic beta2 receptor (ADRB2) small molecule antagonists, cell-based qHTS assay (AID 1963592); details: CHO-ADRB2 cells, isoproterenol-stimulated cAMP HTRF ratio, 0.5 h; series mostly up to 92.4 µM; further: nearly all actives have a fitted effect of over 50% in size; further: potency means the concentration at half of the fitted maximal effect
# How it was run: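 Assay format: CHO-ADRB2 cells, 18-20hr seeding at 37C/5% CO2, then compound plus 1nM isoproterenol agonist mix for 0.5hr RT. Homogeneous time-resolved fluorescence cAMP detection after 1hr, expressed as 665/615 nm ratio.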
# [19] = molecular target: D(2) dopamine receptor (Homo sapiens) (UniProt P14416); experiment: Dopamine D2 receptor (DRD2) small molecule agonists, cell-based qHTS assay (AID 1963594); details: HEK293-DRD2 cAMP HTRF, agonist mode, 30 min; series mostly up to 92.4 µM; further: nearly all actives have a fitted effect of over 35% in size
# How it was run: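 cAMP accumulation in DRD2-HEK293 cells measured by HTRF after 1 h detection; compounds added 10 min before NKH477 (200nM […]) forskolin-analogue stimulation, 30 min at room temperature, with Ro20-1724 present at 0.1 mM final.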
# [20] = molecular target: Beta-2 adrenergic receptor (Homo sapiens) (UniProt P07550); experiment: Adrenergic beta2 receptor (ADRB2) small molecule agonists, cell-based qHTS assay (AID 1963593); details: CHO-ADRB2 cells, cAMP HTRF, 30 min; series mostly up to 92.4 µM;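 further: CHO cells stably overexpressing human ADRB2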
# How it was run: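 CHO cells stably over-expressing ADRB2 were plated overnight at 37C, then dosed with compounds plus a stimulation mix containing 100uM IBMX and 25uM Ro-20-1724 for 0.5hr at room temperature. cAMP was measured by HTRF competition, 1hr.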
# Sequence of Muscarinic acetylcholine receptor M1 (Homo sapiens) (P11229 whole entry, looked up): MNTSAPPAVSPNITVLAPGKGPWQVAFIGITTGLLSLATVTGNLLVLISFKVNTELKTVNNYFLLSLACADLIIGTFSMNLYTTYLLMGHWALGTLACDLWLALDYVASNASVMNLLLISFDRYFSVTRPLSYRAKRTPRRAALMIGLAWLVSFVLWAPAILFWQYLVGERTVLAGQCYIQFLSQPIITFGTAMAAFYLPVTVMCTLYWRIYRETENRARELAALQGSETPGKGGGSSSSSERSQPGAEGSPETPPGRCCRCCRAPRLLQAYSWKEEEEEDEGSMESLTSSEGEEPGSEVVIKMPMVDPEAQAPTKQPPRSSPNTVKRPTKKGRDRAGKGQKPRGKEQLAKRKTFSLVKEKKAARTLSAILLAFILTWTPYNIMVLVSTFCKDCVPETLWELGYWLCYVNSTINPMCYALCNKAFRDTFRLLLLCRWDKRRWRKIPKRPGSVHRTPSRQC
# Sequence of Beta-2 adrenergic receptor (Homo sapiens) (P07550 whole entry, looked up): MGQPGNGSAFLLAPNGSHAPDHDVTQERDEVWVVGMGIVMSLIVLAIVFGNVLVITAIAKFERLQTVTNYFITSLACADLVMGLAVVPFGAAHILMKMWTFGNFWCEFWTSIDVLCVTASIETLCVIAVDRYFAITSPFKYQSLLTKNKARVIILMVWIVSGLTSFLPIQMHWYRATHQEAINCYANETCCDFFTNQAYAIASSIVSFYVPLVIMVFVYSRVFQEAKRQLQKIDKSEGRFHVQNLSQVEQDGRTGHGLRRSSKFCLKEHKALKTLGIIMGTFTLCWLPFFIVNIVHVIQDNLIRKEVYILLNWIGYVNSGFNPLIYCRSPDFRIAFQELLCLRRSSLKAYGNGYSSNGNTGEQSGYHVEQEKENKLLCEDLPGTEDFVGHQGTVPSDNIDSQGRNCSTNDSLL
# Sequence of D(2) dopamine receptor (Homo sapiens) (P14416 whole entry, looked up): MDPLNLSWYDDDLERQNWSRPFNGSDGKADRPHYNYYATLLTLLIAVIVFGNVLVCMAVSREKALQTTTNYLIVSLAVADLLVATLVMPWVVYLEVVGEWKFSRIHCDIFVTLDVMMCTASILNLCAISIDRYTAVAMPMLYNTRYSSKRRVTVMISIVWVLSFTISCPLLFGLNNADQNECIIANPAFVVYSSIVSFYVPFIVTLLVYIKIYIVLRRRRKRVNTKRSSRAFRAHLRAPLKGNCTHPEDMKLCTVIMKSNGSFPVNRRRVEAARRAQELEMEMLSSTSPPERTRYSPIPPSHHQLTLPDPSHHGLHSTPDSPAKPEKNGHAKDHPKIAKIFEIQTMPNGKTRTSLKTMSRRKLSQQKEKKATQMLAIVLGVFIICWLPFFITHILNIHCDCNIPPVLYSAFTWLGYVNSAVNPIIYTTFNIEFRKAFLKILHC
# Sequence of KiSS-1 receptor (Homo sapiens) (Q969F8 whole entry, looked up): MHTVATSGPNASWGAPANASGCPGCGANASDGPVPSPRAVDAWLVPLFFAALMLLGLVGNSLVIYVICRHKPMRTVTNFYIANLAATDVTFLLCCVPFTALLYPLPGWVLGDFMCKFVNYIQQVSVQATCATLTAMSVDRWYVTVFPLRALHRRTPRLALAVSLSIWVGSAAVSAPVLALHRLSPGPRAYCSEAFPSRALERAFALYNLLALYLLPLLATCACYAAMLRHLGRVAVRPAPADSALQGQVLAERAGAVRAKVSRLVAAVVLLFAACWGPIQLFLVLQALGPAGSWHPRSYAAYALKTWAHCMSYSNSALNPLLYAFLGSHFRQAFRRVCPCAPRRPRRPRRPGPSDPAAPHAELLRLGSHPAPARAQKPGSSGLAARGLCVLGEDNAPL
# Sequence of 5-hydroxytryptamine receptor 2A (Homo sapiens) (P28223 whole entry, looked up): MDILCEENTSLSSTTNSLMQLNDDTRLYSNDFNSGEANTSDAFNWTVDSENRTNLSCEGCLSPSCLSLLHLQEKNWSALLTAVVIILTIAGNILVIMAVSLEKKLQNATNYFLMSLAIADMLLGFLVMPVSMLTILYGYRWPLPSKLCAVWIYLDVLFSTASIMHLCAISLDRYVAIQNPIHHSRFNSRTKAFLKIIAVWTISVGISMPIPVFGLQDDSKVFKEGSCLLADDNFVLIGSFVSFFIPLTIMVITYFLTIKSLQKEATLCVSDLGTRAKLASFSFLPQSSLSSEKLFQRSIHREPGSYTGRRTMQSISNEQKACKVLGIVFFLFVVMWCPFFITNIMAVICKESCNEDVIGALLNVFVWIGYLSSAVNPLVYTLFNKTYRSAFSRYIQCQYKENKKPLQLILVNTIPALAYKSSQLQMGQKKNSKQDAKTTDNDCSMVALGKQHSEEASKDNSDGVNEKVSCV
# Sequence of Gonadotropin-releasing hormone receptor (Homo sapiens) (P30968 whole entry, looked up): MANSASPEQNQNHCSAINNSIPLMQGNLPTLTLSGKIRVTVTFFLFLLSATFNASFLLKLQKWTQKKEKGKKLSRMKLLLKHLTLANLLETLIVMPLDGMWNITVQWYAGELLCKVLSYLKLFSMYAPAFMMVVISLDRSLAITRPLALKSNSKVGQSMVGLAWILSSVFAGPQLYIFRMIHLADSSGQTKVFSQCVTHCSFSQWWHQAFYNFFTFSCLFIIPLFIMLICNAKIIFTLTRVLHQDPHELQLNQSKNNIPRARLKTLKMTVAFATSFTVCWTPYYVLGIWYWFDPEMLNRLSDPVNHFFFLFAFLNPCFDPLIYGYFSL
Structure (SMILES),Potency [1],Potency [2],Potency [3],Potency [4],Potency [5],Potency [6],Potency [7],Potency [8],Potency [9],Potency [10],Potency [11],Potency [12],Potency [13],Potency [14],Potency [15],Potency [16],Potency [17],Potency [18],Potency [19],Potency [20]
CCN(CC)c1ccc(C(=C2C=CC(=[N+](CC)CC)C=C2)c2cc(S(=O)(=O)O)ccc2S(=O)(=O)[O-])cc1,inactive,inactive,inactive,inactive,inactive,inactive,inactive,inactive,inactive,inactive,inactive,inactive,–,–,–,–,–,–,–,–
C[Si](C)(C)C,inactive,inactive,inactive,inactive,–,inactive,inactive,–,inactive,inactive,inactive,inactive,inactive,inactive,inactive,inactive,–,–,–,–
N[C@@H](CS)C(=O)O,inactive,inactive,inactive,inactive,inactive,inactive,inactive,inactive,inactive,inactive,–,inactive,–,inactive,inactive,inactive,inactive,inactive,inactive,–
CCCCCCCCCCCCCCCCC(C(=O)O)C(O)(CC(=O)O)C(=O)O (configuration not stated),inactive,inactive,inactive,inactive,inactive,inactive,inactive,13 µM (active),–,inactive,inactive,inactive,–,–,–,inactive,inactive,inactive,inactive,inactive
O=[N+]([O-])c1ccc(O)cc1,inactive,inactive,inactive,inactive,–,inactive,inactive,–,inactive,inactive,inactive,–,inactive,inactive,inactive,–,–,inactive,inactive,inactive
COC(=O)C1=C(C)NC(C)=C(C(=O)O[C@@H]2CCCN(Cc3ccccc3)C2)[C@@H]1c1cccc([N+](=O)[O-])c1,inactive,inactive,inactive,inactive,inactive,inactive,inactive,inactive,inactive,inactive,inactive,inactive,–,inactive,inactive,inactive,inactive,–,inactive,inactive
CN(C)CCCN1c2ccccc2Sc2ccc(C(F)(F)F)cc21,inactive,inactive,inactive,inactive,inactive,inactive,–,–,inactive,inactive,–,inactive,–,inactive,–,0.0596 µM (active),inactive,inactive,inactive,–
S=c1[nH]c2ccccc2s1,21.7 µM (active),inactive,inactive,inactive,inactive,–,–,inactive,–,inactive,48.6 µM (active),–,–,–,inactive,–,inactive,–,–,–
Cc1cc(NC(=O)C(=O)O)cc(C)c1Oc1ccc(O)c2c1CCC2,inactive,inactive,inactive,inactive,inactive,inactive,inactive,inactive,inactive,inactive,inactive,–,–,inactive,inactive,inactive,inactive,inactive,–,inactive
Cc1cc(=O)oc2cc(N(C)C)ccc12,inactive,inactive,inactive,inactive,inactive,inactive,32.4 µM (active),–,–,inactive,–,–,–,inactive,–,inactive,inactive,inactive,inactive,–
Nc1cccc2c(N)cccc12,13.7 µM (active),inactive,inactive,inactive,–,–,–,–,inactive,inactive,inactive,–,inactive,0.646 µM (active),inactive,–,inactive,–,–,–
CNCC[C@@H](Oc1ccccc1C)c1ccccc1,inactive,inactive,inactive,inactive,inactive,inactive,inactive,–,–,inactive,–,inactive,–,–,inactive,inactive,inactive,inactive,inactive,–
CCCCCOc1ccccc1/C(=C\SC)n1ccnc1,5.96 µM (active),inactive,inactive,inactive,–,–,inactive,inactive,inactive,inactive,–,–,inactive,–,inactive,inactive,–,inactive,inactive,inactive
CCCCCC[C@@H](O)C/C=C\CCCCCCCC(=O)O,inactive,inactive,inactive,inactive,inactive,inactive,–,inactive,inactive,inactive,–,inactive,–,inactive,–,inactive,inactive,inactive,inactive,inactive
CN(C)C(=O)Oc1cccc([N+](C)(C)C)c1,inactive,inactive,inactive,inactive,inactive,inactive,inactive,–,–,–,inactive,inactive,–,inactive,–,inactive,inactive,inactive,inactive,–
CN(C)CCOc1ccc(/C(=C(/CCCl)c2ccccc2)c2ccccc2)cc1,inactive,inactive,inactive,inactive,inactive,30.3 µM (active),–,–,inactive,inactive,–,–,–,–,40.9 µM (active),57.2 µM (active),–,57.2 µM (active),inactive,–
